Measurements published in PubChem BioAssay (NCATS).
Inconclusive results are not listed. Active and inactive are the calls of the source. Calls come from the whole dose curve; as a rule, active = well fitted cell-killing curve with a large enough effect; inconclusive = small, poorly fitted or top-dose-only effect, or effect the other way; inactive = no such curve, though single readings can be large or run the other way.

Assays:
[1] = Quantitative High-Throughput drug screen in 47 multiple myeloma cell lines against the NCATS MIPE library collection: MM1R_ATCC cell viability assay (AID 1918981); note: nearly all actives have a fitted effect of over 35% in size
Outline: (§1)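 Cells were exposed to library compounds for 48 hours, after which ATP was measured by CellTiter-Glo. Signal was taken as median relative luminescence units.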

[2] = Quantitative High-Throughput drug screen in 47 multiple myeloma cell lines against the NCATS MIPE library collection: LP1_DSMZ cell viability assay (AID 1918982); note: nearly all actives have a fitted effect of over 35% in size
Outline: as §1

[3] = Quantitative High-Throughput drug screen in 47 multiple myeloma cell lines against the NCATS MIPE library collection: KMS34_JCRB cell viability assay (AID 1918985); note: nearly all actives have a fitted effect of over 40% in size
Outline: as §1

[4] = Quantitative High-Throughput drug screen in 47 multiple myeloma cell lines against the NCATS MIPE library collection: OCIMY5_PLB cell viability assay (AID 1918988); note: nearly all actives have a fitted effect of over 65% in size
Outline: as §1

[5] = Quantitative High-Throughput drug screen in 47 multiple myeloma cell lines against the NCATS MIPE library collection: OPM1_PLB cell viability assay (AID 1918989); note: nearly all actives have a fitted effect of over 40% in size
Outline: as §1

[6] = Quantitative High-Throughput drug screen in 47 multiple myeloma cell lines against the NCATS MIPE library collection: SKMM1_PLB cell viability assay (AID 1919863); details: SKMM1 myeloma viability, CellTiter-Glo ATP, 48 h; viability: stronger effect = lower value; note: nearly all actives have a fitted effect of over 35% in size
Outline: as §1

[7] = Quantitative High-Throughput drug screen in 47 multiple myeloma cell lines against the NCATS MIPE library collection: U266_ATCC cell viability assay (AID 1919864); note: nearly all actives have a fitted effect of over 35% in size;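 for viability (% of DMSO control): 0% = media-only wells without cells and 100% = DMSO-only wells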
Outline: as §1

[8] = Quantitative High-Throughput drug screen in 47 multiple myeloma cell lines against the NCATS MIPE library collection: XG1_PLB cell viability assay (AID 1919866); note: nearly all actives have a fitted effect of over 35% in size
Outline: as §1

[9] = Quantitative High-Throughput drug screen in 47 multiple myeloma cell lines against the NCATS MIPE library collection: PE2_PLB cell viability assay (AID 1919869); note: nearly all actives have a fitted effect of over 35% in size
Outline: as §1

[10] = Quantitative High-Throughput drug screen in 47 multiple myeloma cell lines against the NCATS MIPE library collection: PCM6_Riken cell viability assay (AID 1919870); note: nearly all actives have a fitted effect of over 30% in size
Outline: as §1

[11] = Quantitative High-Throughput drug screen in 47 multiple myeloma cell lines against the NCATS MIPE library collection: RPMI8226_ATCC cell viability assay (AID 1919871); note: nearly all actives have a fitted effect of over 30% in size
Outline: as §1

[12] = Quantitative High-Throughput drug screen in 47 multiple myeloma cell lines against the NCATS MIPE library collection: OPM2_DSMZ cell viability assay (AID 1919872); note: nearly all actives have a fitted effect of over 30% in size
Outline: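 qHTS of the MIPE 4.0 collection: 500 myeloma cells/well, 48 h drug exposure at 37C in 5% CO2, then CellTiter-Glo for 5 min at room temperature before luminescence reading.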

[13] = Quantitative High-Throughput drug screen in 47 multiple myeloma cell lines against the NCATS MIPE library collection: KMS11_JCRBsus cell viability assay (AID 1919873); note: nearly all actives have a fitted effect of over 50% in size
Outline: as §1

[14] = Quantitative High-Throughput drug screen in 47 multiple myeloma cell lines against the NCATS MIPE library collection: KMS28BM_JCRB cell viability assay (AID 1919874); note: nearly all actives have a fitted effect of over 35% in size
Outline: as §1

[15] = Quantitative High-Throughput drug screen in 47 multiple myeloma cell lines against the NCATS MIPE library collection: OCIMY7_PLB cell viability assay (AID 1918987); note: nearly all actives have a fitted effect of over 65% in size
Outline: as §1

[16] = Quantitative High-Throughput drug screen in 47 multiple myeloma cell lines against the NCATS MIPE library collection: XG6_PLB cell viability assay (AID 1919865); note: nearly all actives have a fitted effect of over 40% in size
Outline: as §1

[17] = Quantitative High-Throughput drug screen in 47 multiple myeloma cell lines against the NCATS MIPE library collection: UTMC2_PLB cell viability assay (AID 1919868); details: CellTiter-Glo ATP luminescence, 48 h; viability (% of DMSO control): at 45.8 µM (top of the series); note: nearly all actives have a fitted effect of over 55% in size;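 for viability (% of DMSO control): 100% = DMSO-only wells and 0% = media-only wells without cells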
Outline: as §1

[18] = Quantitative High-Throughput drug screen in 47 multiple myeloma cell lines against the NCATS MIPE library collection: KMS28PE_JCRB cell viability assay (AID 1918983); note: nearly all actives have a fitted effect of over 35% in size
Outline: as §1

[19] = Quantitative High-Throughput drug screen in 47 multiple myeloma cell lines against the NCATS MIPE library collection: VP6_DJ cell viability assay (AID 1919867); note: nearly all actives have a fitted effect of over 40% in size
Outline: as §1
Potency is the fitted concentration of half-maximal effect.

c1ccc(CCCN2CCN(CCOC(c3ccccc3)c3ccccc3)CC2)cc1
active: Potency [1] 23.5 µM | Potency [2] 20.9 µM | Potency [3] 26.4 µM | Potency [4] 20.9 µM | Potency [5] 20.9 µM | Potency [6] 20.9 µM | Potency [7] 23.5 µM | Potency [8] 20.9 µM | Potency [9] 18.7 µM | Potency [10] 26.4 µM | Potency [11] 20.9 µM | Potency [12] 26.4 µM | Potency [13] 20.9 µM | Potency [14] 20.9 µM

COc1cc2cc(c1Cl)N(C)C(=O)C[C@H](OC(=O)C(C)C)[C@]1(C)O[C@H]1[C@H](C)[C@@H]1C[C@@](O)(NC(=O)O1)[C@H](OC)C=CC=C(C)C2
inactive: Potency [1] | Potency [2] | Potency [3] | Potency [15] | Potency [5] | viability [6] 50.1% | Potency [7] | Potency [16] | Potency [8] | Potency [17] | Potency [11] | Potency [12] | Potency [13] | Potency [14]

C1=C2CCCN[C@H]2[C@@H]2C[C@H]1[C@@H]1CCCCN1C2
inactive: Potency [1] | Potency [2] | Potency [18] | Potency [15] | Potency [4] | Potency [5] | viability [6] 99.4% | Potency [7] | Potency [16] | Potency [8] | Potency [17] | Potency [11] | Potency [12] | Potency [13] | Potency [14]

CC=C(C)C(=O)N[C@@H](c1ccccc1)[C@@H](O)C(=O)O[C@H]1C[C@@]2(O)[C@@H](OC(=O)c3ccccc3)[C@@H]3[C@]4(OC(C)=O)CO[C@@H]4C[C@H](O)[C@@]3(C)C(=O)[C@H](OC(C)=O)C(=C1C)C2(C)C
inactive: Potency [1] | Potency [2] | Potency [18] | Potency [3] | viability [6] 60.8% | Potency [16] | Potency [8] | Potency [19] | Potency [17] | Potency [9] | Potency [11] | Potency [13]

CC(O)=C(C#N)C(=O)Nc1cc(Br)ccc1Br
active: Potency [1] 20.9 µM | Potency [4] 1.66 µM | Potency [6] 20.9 µM | Potency [19] 2.96 µM | Potency [10] 1.32 µM | Potency [11] 11.8 µM
inactive: Potency [2] | Potency [16] | Potency [8] | Potency [12]

CN1CCN(c2ccc([N+](=O)[O-])c3no[n+]([O-])c23)CC1
active: Potency [1] 20.9 µM | Potency [2] 18.7 µM | Potency [15] 4.18 µM | Potency [5] 18.7 µM | Potency [6] 18.7 µM | Potency [7] 18.7 µM | Potency [16] 20.9 µM | Potency [8] 20.9 µM | Potency [19] 14.8 µM | Potency [17] 18.7 µM | Potency [9] 23.5 µM | Potency [13] 23.5 µM | Potency [14] 18.7 µM

CC(=O)O[C@@]12CO[C@H]1C[C@H](O)[C@@]1(C)C(=O)[C@H](O)C3=C(C)[C@@H](O)C[C@@](O)([C@@H](OC(=O)c4ccccc4)[C@@H]21)C3(C)C
inactive: Potency [7]
active: Potency [1] 7.43 µM | Potency [15] 2.09 µM | Potency [4] 1.48 µM | Potency [5] 1.32 µM | Potency [6] 4.18 µM | Potency [16] 0.418 µM | Potency [8] 0.526 µM | Potency [19] 0.935 µM | Potency [10] 3.32 µM | Potency [11] 2.96 µM | Potency [12] 9.35 µM | Potency [13] 2.35 µM

CC(C)[C@H]1C(=O)N[C@H](CO)Cc2c[nH]c3cccc(c23)N1C
inactive: Potency [1] | Potency [3] | Potency [4] | Potency [7] | Potency [8] | Potency [19] | Potency [13]
active: Potency [18] 0.264 µM | Potency [16] 0.0935 µM | Potency [12] 0.0662 µM

COc1cccc2c1[C@]13CCN(CC4CC4)[C@H](C2)[C@]1(OC)CCC(=O)C3
inactive: Potency [1] | Potency [2] | Potency [15] | Potency [5] | Potency [7] | Potency [16] | Potency [8] | Potency [9] | Potency [10] | Potency [12] | Potency [13] | Potency [14]
active: Potency [19] 20.9 µM

COC[C@H]1OC(=O)c2coc3c2[C@@]1(C)C1=C(C3=O)[C@@H]2CC[C@H](O)[C@@]2(C)C[C@@H]1OC(C)=O
active: Potency [1] 0.332 µM | Potency [18] 1.32 µM | Potency [3] 2.09 µM | Potency [15] 0.418 µM | Potency [6] 7.43 µM | Potency [7] 16.6 µM | Potency [16] 4.18 µM | Potency [8] 2.09 µM | Potency [19] 1.87 µM | Potency [17] 0.296 µM | Potency [9] 0.743 µM | Potency [10] 3.72 µM | Potency [11] 2.96 µM | Potency [12] 1.87 µM | Potency [13] 1.66 µM | Potency [14] 9.35 µM

CC1(N2CCC(n3c([C@@H]4CCCNC4)nc4ccccc43)CC2)CCCCCCC1
active: Potency [1] 14.8 µM | Potency [2] 23.5 µM | Potency [7] 5.26 µM | Potency [16] 9.35 µM | Potency [8] 18.7 µM | Potency [19] 14.8 µM | Potency [11] 20.9 µM | Potency [12] 18.7 µM | Potency [13] 13.2 µM | Potency [14] 23.5 µM

O=[N+]([O-])c1ncc[nH]1
active: Potency [4] 29.6 µM
inactive: Potency [1] | Potency [2] | Potency [7] | Potency [8] | Potency [17] | Potency [9] | Potency [11] | Potency [12]

COC1=CC(C)=C[C@@H](C)[C@@H](O)[C@@H](C)CC(C)=CC=C[C@H](OC)[C@H]([C@@H](C)[C@@H](O)[C@H](C)[C@@]2(O)C[C@@H](O)[C@H](C)[C@@H](C(C)C)O2)OC1=O
active: Potency [1] 1.66 µM | Potency [2] 0.0021 µM | Potency [3] 0.003 µM | Potency [16] 0.001 µM | Potency [17] 0.001 µM | Potency [9] 0.0118 µM | Potency [10] 9.35 µM | Potency [13] 0.0019 µM | Potency [14] 20.9 µM
